Holding throughout (test): DAPPL (digital affinity profiling via proximity ligation, sequencing); 10 mM Tris-HCl pH 7.5, 50 mM NaCl, 1 mM DTT, 4% glycerol, room temperature, 30 min; GST-TFs on glutathione beads, 16-mer random dsDNA library, 0.1% formaldehyde crosslink after washing; high values mean tight binding
What all share (details): protein: recombinant; tags: N-terminal GST; dsDNA, one strand shown

Test [1] deals with T1, GABPA (Homo sapiens, UniProt Q06546 1-454).
T1 sequence: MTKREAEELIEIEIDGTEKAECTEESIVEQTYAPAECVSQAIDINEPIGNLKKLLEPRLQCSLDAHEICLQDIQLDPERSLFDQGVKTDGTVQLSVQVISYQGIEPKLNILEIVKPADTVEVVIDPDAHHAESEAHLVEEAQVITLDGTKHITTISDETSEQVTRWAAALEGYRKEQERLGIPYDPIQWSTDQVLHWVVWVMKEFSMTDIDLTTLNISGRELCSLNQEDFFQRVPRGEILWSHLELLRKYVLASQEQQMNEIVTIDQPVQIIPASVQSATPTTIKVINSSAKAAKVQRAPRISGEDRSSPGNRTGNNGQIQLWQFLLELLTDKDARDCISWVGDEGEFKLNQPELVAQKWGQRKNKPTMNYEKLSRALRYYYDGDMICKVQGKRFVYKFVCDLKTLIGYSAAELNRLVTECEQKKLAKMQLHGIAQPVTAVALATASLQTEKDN
In outline: (§1)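 Binding signal is defined as a hexamer's read frequency for one factor over its frequency for the tag-only sample. To obtain reads, GST-fused human transcription factors were expressed in yeast, captured on glutathione beads, barcoded with DNA and pooled with that sample. Pools met 200 nmole of a 16-mer random double-stranded DNA library in Tris/NaCl/DTT/glycerol buffer for 30 min at room temperature before washing, 0.1% formaldehyde crosslinking, proximity ligation (BsaI/T4 ligase, 1 h, 37 °C), PCR and Illumina NextSeq500 sequencing.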

Test [2] addresses T2, ERG (Homo sapiens, UniProt P11308 1-479).
T2 sequence: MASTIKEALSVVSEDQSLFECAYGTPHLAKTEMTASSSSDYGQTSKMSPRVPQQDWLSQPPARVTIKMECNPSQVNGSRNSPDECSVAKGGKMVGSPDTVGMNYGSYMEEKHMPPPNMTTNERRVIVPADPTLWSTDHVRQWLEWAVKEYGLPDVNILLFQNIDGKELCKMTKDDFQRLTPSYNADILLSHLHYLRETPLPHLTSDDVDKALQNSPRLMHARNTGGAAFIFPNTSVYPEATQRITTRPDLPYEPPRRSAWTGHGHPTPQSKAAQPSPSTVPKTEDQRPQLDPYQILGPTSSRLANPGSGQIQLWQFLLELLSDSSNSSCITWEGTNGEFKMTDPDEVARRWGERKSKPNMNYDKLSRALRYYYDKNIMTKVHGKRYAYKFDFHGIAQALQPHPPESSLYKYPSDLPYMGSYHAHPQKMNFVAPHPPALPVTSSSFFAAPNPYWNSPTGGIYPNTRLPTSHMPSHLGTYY
In outline: as §1

Test [3] addresses ELF1 (Homo sapiens, UniProt P32519 1-619). A digest of the protocol:
as §1

Test [4] addresses SPI1 (Homo sapiens, UniProt P17947 1-270). A digest of the protocol:
as §1

In test [5] the target is SPIB (Homo sapiens, UniProt Q01892 1-262). In outline: as §1
Test [6] deals with T3, ELK3 (Homo sapiens, UniProt P41970 1-407).
T3 sequence: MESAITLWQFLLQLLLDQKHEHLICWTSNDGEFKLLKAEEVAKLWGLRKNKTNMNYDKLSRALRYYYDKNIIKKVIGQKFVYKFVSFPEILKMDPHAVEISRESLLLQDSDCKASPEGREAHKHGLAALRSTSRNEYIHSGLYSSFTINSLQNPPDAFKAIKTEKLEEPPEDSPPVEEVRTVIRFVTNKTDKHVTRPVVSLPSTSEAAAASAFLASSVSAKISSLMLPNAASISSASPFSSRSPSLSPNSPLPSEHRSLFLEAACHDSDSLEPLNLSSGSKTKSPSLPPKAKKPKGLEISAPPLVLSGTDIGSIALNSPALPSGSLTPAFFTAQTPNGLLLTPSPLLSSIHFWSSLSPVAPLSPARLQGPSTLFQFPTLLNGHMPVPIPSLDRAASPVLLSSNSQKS
A digest of the protocol: as §1

In test [7] the target is T4, FEV (Homo sapiens, UniProt Q99581 1-238).
T4 sequence: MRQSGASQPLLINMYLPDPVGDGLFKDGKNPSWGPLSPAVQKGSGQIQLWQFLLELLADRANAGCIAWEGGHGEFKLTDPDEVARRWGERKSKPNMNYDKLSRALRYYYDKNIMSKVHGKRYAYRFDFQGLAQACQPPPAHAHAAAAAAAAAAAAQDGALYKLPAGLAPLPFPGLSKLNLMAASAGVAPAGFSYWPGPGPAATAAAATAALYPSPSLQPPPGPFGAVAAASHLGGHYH
In outline: as §1

For test [8], the target named is T5, SPIC (Homo sapiens, UniProt Q8N5J4 1-248).
T5 sequence: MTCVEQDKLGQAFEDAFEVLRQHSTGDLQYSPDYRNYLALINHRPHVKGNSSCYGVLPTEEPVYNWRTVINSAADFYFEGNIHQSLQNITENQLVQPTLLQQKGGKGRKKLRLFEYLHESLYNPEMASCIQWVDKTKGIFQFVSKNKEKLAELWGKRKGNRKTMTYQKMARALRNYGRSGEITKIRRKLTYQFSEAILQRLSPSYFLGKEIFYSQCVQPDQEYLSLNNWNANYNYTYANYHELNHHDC
A digest of the protocol:
as §1

Test [9] deals with ELF4 (Homo sapiens, UniProt Q99607 1-663). A digest of the protocol: as §1
Test [10] deals with T6, ELK4 (Homo sapiens, UniProt P28324-2 1-405).
T6 sequence: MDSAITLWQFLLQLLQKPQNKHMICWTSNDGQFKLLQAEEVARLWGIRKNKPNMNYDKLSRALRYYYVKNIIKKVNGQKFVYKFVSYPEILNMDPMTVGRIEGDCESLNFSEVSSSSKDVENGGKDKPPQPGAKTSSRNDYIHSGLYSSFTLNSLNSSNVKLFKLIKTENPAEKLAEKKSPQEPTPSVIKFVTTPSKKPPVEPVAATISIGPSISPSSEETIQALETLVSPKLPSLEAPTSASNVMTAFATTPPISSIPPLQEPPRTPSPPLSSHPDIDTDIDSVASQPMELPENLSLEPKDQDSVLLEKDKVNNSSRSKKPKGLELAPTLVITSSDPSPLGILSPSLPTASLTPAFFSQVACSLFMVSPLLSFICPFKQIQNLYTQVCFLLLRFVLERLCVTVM
In outline: as §1

Test [11] deals with T7, ELF3 (Homo sapiens, UniProt P78545 1-371).
T7 sequence: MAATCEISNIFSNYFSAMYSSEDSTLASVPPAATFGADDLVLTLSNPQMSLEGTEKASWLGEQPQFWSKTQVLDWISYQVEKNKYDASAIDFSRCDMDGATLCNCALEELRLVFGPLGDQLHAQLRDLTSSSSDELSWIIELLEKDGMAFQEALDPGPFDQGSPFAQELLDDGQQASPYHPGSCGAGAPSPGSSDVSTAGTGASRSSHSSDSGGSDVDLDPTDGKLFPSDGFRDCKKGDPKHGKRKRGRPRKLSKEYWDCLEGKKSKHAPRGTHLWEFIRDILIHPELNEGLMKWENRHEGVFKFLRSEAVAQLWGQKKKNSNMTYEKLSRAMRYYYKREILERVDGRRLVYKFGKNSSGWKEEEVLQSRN
A digest of the protocol: as §1

In test [12] the target is T8, ETS2 (Homo sapiens, UniProt P15036 1-469).
T8 sequence: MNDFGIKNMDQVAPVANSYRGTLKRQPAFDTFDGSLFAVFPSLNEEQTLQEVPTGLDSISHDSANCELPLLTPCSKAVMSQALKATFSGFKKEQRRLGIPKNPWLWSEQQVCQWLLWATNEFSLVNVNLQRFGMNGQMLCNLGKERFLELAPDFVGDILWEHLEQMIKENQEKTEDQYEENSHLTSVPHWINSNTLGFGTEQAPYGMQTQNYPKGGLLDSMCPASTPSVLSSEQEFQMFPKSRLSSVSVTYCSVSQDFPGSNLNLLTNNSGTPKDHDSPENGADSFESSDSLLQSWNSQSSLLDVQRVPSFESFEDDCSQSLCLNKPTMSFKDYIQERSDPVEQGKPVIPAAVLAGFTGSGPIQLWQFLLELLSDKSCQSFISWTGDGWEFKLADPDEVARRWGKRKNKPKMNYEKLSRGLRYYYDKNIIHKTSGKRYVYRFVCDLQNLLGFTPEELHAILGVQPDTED
A digest of the protocol:
as §1

Test [13] deals with T9, ETV7 (Homo sapiens, UniProt Q9Y603 1-341).
T9 sequence: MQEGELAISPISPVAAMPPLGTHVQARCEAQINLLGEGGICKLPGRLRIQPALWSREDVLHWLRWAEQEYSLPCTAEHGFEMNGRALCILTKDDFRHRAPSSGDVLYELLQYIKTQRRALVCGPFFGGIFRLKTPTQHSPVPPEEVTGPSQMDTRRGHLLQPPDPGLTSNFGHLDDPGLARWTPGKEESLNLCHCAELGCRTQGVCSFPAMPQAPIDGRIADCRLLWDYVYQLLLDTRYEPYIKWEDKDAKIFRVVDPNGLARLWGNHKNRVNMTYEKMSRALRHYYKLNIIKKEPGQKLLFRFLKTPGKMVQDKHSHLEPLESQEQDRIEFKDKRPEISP
In outline:
as §1

In test [14] the target is ETV6 (Homo sapiens, UniProt P41212 1-452). In outline: as §1
Sequence of ETV6 (P41212 whole entry): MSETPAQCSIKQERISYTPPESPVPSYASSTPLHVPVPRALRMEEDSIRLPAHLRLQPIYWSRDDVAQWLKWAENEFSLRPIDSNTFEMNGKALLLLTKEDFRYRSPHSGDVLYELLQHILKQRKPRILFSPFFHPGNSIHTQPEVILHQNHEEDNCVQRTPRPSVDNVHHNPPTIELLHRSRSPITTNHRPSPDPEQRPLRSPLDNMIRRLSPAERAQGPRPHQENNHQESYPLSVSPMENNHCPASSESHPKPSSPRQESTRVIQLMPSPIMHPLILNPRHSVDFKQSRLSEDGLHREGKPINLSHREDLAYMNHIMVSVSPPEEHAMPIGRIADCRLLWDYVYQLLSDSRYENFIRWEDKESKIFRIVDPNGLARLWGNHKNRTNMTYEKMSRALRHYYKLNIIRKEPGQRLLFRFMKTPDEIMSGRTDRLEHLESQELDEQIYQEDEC

Sequence of ELF1 (P32519 whole entry): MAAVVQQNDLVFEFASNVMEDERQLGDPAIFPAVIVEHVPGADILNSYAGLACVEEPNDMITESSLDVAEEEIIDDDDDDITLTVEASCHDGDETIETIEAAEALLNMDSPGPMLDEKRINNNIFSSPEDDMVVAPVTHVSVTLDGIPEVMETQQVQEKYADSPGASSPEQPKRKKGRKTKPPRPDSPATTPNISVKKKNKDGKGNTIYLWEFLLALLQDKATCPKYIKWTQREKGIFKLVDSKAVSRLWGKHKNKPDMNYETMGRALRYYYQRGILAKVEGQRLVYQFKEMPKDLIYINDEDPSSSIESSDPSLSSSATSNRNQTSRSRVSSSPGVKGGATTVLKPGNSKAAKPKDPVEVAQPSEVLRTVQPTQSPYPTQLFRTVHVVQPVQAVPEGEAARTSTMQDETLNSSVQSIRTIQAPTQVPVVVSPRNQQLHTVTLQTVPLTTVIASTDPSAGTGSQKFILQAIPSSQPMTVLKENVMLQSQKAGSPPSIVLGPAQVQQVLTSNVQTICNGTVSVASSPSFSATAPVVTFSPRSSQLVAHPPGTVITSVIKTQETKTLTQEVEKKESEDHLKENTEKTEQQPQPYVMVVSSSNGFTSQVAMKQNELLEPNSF
Sequence of SPIB (Q01892 whole entry): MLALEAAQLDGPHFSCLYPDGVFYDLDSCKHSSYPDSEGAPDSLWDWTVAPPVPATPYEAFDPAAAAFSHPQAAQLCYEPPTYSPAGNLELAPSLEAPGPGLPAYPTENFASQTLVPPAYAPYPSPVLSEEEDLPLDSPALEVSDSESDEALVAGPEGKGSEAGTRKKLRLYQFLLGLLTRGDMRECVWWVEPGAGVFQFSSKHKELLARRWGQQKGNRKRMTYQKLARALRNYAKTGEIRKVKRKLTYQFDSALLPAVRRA
Sequence of ELF4 (Q99607 whole entry): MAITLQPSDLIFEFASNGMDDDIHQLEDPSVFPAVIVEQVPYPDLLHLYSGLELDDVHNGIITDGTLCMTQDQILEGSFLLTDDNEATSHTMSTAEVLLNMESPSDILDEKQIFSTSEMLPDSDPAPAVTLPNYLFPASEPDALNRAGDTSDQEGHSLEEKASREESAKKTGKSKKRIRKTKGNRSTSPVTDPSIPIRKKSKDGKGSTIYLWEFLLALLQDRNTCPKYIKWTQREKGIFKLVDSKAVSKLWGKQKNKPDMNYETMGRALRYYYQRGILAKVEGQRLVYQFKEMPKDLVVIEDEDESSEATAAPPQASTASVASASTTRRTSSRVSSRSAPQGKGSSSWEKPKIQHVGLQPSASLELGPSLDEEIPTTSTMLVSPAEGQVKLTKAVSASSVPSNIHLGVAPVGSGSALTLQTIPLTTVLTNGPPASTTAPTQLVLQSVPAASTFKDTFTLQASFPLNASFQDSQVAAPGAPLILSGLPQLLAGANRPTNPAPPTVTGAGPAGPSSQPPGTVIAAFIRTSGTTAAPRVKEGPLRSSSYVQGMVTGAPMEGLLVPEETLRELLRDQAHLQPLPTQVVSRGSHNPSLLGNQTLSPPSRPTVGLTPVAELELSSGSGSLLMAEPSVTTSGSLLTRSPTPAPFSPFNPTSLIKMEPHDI

For the sequence GTGGCC, the binding signal in test [1] was 1.06 fold enrichment (6-mer frequency, TF over GST control); in test [2] it was 1.1 fold enrichment (6-mer frequency, TF over GST control); in [3], 1.05 fold enrichment (6-mer frequency, TF over GST control); in test [4], 1.2 fold enrichment (6-mer frequency, TF over GST control); in test [5], 1.2 fold enrichment (6-mer frequency, TF over GST control); in test [6], 1.22 fold enrichment (6-mer frequency, TF over GST control). The binding signal in test [7] was 1.14 fold enrichment (6-mer frequency, TF over GST control); in test [8] it was 1.02 fold enrichment (6-mer frequency, TF over GST control); in test [9] it was 1.02 fold enrichment (6-mer frequency, TF over GST control); in test [10], 1.03 fold enrichment (6-mer frequency, TF over GST control); in [11], 1.09 fold enrichment (6-mer frequency, TF over GST control); in [12], 1.01 fold enrichment (6-mer frequency, TF over GST control). The binding signal was 1.01 fold enrichment (6-mer frequency, TF over GST control) in test [13] and 1.1 fold enrichment (6-mer frequency, TF over GST control) in [14].

Consider AGGCAC, for which the binding signal in test [8] is 1.03 fold enrichment (6-mer frequency, TF over GST control).

Consider AGGGCC, for which the binding signal in test [8] is 1.02 fold enrichment (6-mer frequency, TF over GST control); in test [10], 1.1 fold enrichment (6-mer frequency, TF over GST control).

These data come from paper PMC7862700, “An all-to-all approach to the identification of sequence-specific readers for epigenetic DNA modifications on cytosine”.
